Screening data: PubChem, The Scripps Research Institute Molecular Screening Center
Shown are actives, neighbours in structure and some others; about 3.4% of the full set was active somewhere.
PLC-gamma1 inh: PLC-gamma1 enzyme inhibitors, primary screen, biochemical, fluorescence, purified enzyme; 1-phosphatidylinositol 4,5-bisphosphate phosphodiesterase gamma-1 (Homo sapiens), P19174; fluorogenic substrate; inhibition, % at 12.2 µM; 370,000 compounds, 0.84% hits; in the data active = inhibition above about 9.5%
HGIII-sPLA2 inh: human group III sPLA2 inhibitors, primary screen, biochemical, QFRET, BODIPY PC-A2 liposome substrate; inhibition, % at 12.2 µM; AID 743126, 2013; QFRET BODIPY PC-A2 liposome hydrolysis, fluorescence; Group 3 secretory phospholipase A2 (Homo sapiens), Q9NZ20; 370,000 compounds, 0.56% hits;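 active = inhibition above mean plus 3 SD of compounds lying within the high and low control bounds, cut at about 19% in these data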;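 also: 0% = median of test compound wells and 100% = no enzyme DMSO wells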
PLCb3 inh: human PLC-beta3 inhibitors, primary screen, biochemical, fluorescence. Purified PLC-beta3, fluorogenic substrate. inhibition, % at 12.2 µM. 370,000 compounds, 0.18% hits. AID 720704, 2013; in the data active = inhibition above about 11%;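 also: 0% = median of compound wells on plate and 100% = full blocker control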
ADAM17 inh: ADAM17 inhibitors, primary screen, biochemical, QFRET | AID 720648, 2013 | 370,000 compounds, 0.83% hits | Disintegrin and metalloproteinase domain-containing protein 17 (Homo sapiens), P78536 | inhibition, % at 6.95 µM | recombinant ADAM17, EDANS/DABCYL FRET peptide cleavage;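 active = inhibition above the mean of compounds lying between control limits plus 3 SD, set per campaign, cut at about 8.5% in these data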;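 also: 0% = DMSO-only wells as the low control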
ADAM10 inh: human ADAM10 inhibitors, primary screen, biochemical, QFRET, HTS; Disintegrin and metalloproteinase domain-containing protein 10 (Homo sapiens), O14672; recombinant ADAM10, EDANS/DABCYL FRET peptide cleavage, 3 h; inhibition, % at 7 µM; 370,000 compounds, 0.62% hits;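 active = inhibition above a per-campaign cutoff equal to the mean of compounds falling between control-based bounds plus 3 SD, cut at about 20% in these data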;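 also: 0% = DMSO wells while the 100% control is not disclosed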
KLK7 zymogen act: proKLK7 zymogen activators, primary screen, biochemical, fluorescence intensity; AID 652039, 2013; Kallikrein-7 (Homo sapiens), P49862; purified proKLK7, EDANS-DABCYL substrate fluorescence; 100% is mature enzyme control, 0% vehicle; 370,000 compounds, 0.9% hits; activation, % at 7 µM;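 active = activation above the mean of all tested compounds plus 3 SD, computed per campaign excluding outliers beyond control limits, cut at about 13% in these data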
Target sequence (P49862 whole entry, looked up): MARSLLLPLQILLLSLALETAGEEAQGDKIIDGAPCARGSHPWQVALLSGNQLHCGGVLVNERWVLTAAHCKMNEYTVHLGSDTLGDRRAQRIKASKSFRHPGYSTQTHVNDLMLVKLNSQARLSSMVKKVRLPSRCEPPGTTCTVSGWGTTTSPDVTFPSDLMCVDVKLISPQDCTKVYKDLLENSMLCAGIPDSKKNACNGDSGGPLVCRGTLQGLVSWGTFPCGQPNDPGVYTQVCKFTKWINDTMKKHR
ADAM10 ctr: ADAM10 inhibitors, counter-screen for ADAM17 exosite inhibitor project, biochemical, FRET, human ADAM10; shares compounds with ADAM17 inh; recombinant ADAM10, EDANS/DABCYL FRET peptide cleavage, 3 h; 2,900 compounds, 47% hits; AID 743256, 2014; inhibition, % at 6.95 µM;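 active = mean inhibition over the triplicate runs exceeds the activity threshold set in the earlier primary screen, cut at about 20% in these data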;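 also: 0% = DMSO wells and 100% = marimastat wells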
ADAM17 confirm: ADAM17 inhibitors, hit retest, confirmation, biochemical, QFRET peptide cleavage | shares compounds with ADAM17 inh | recombinant ADAM17, EDANS/DABCYL QFRET peptide cleavage | inhibition, % at 6.95 µM | 2,900 compounds, 65% hits;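 active = mean inhibition across replicates above the hit cutoff set in the primary screen, cut at about 8.5% in these data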;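 also: 0% = DMSO wells and 100% = marimastat wells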
* = called active by the depositor; i = inactive; / = no result given.

SMILES	PLC-gamma1 inh	HGIII-sPLA2 inh	PLCb3 inh	ADAM17 inh	ADAM10 inh	KLK7 zymogen act	ADAM10 ctr	ADAM17 confirm
Cc1ccc(CSc2nnc(-c3cc(-c4ccc(C)cc4)n[nH]3)n2N)cc1	0	0	5	5	-9	-1	/	/
COc1ccc(NC(=O)O/N=C/c2ccc(Br)cc2)cc1	8	-1	-5	10*	13	0	-1	1
Cc1ccccc1N=C(NOCc1ccccc1)c1nonc1N	1	-12	3	0	17	0	/	/
OC(c1ccccc1)(c1ccccc1)C1CCN(CCCOc2cccc(F)c2)CC1	4	-14	0	-5	-10	0	/	/
COc1ccccc1N1CCN(C(=O)c2ccccc2Oc2ccccc2)CC1	3	0	2	15*	13	0	-2	0
O=C1Nc2ccccc2-n2nnnc2C1N1CCN(c2ccc(C(F)(F)F)cc2[N+](=O)[O-])CC1 (configuration not stated)	5	-16	4	8.6*	19	1	32*	18*
COC(=O)C1=C(C)N=C2SC(C)C(=O)N2C1c1cccs1 (configuration not stated)	5	-12	0	9.6*	11	0	1	4
CC(C)C[C@H]1COc2cccc(F)c2S(=O)(=O)N1Cc1cn(Cc2ccc(F)cc2)nn1	1	-3	2	-2	2	0	/	/
C[C@@H]1CN([C@H](C)CO)C(=O)c2c(c3ccccc3n2C)-c2ccccc2CO[C@H]1CN(C)Cc1ccc(-c2ccccc2)cc1	4	-10	1	8.9*	8	0	17	8
O=C(/C=C/c1ccc(S(=O)(=O)NCc2ccco2)cc1)NCc1ccccc1Cl	0	-31	4	9.9*	17	0	0	4
Cc1ccc2nc(SCC(=O)Nc3cccc(S(=O)(=O)N(C)C)c3)[nH]c2c1	9	-44	7	12*	19	0	12	11*
Cc1ccc(CNC(=O)C(=O)NCCC2CCCCN2S(=O)(=O)c2ccc(C)cc2)cc1 (configuration not stated)	8	-23	-1	13*	19	0	6	2
O=[N+]([O-])c1cc(-n2cnnn2)ccc1N1CCC(Cc2ccccc2)CC1	3	1	1	12*	26*	0	13	9.2*
COc1ccc([N+](=O)[O-])cc1NC(=O)CSc1ccc2ccccc2c1	6	-12	5	9.6*	10	-1	21*	8
CC(C)(C)c1cc(C(=O)NNc2cc(C(F)(F)F)ccc2Cl)n(Cc2ccccc2)n1	8	11	-10	10*	19	0	27*	10*
Cc1ccccc1NC(=S)NCC(c1cccnc1)N1CCOCC1 (configuration not stated)	1	0	2	-1	-6	0	/	/
CC(C)[C@H]1COCCS(=O)(=O)N1Cc1ccccc1-c1cccc2c1oc1ccccc12	5	-3	4	11*	19	-1	9	7
CN1CCN(NC(=O)c2ccc(F)cc2)CC1	1	-8	-1	-3	0	0	/	/
COc1ccc(CN2C(=O)CCCC2(C)c2nnnn2-c2c(C)cccc2C)cc1OC (configuration not stated)	-2	-8	0	-1	1	0	/	/
CCOc1cc(/C=N/NC(=O)c2ccc3c(c2)OCCO3)cc(Br)c1O	-474	7	i	23*	-6	0	-19	1
COC(=O)[C@@H](CC(C)C)CP(=O)(OC)[C@@H](C)NC(=O)OCc1ccccc1 (some centres not stated)	-1	3	0	-4	-1	0	/	/
CN(C(=O)c1cccc(NC(=O)Cc2cccc(NC(=O)C3CCN(C(=O)C4CC4)CC3)c2)c1)C1CCC1	2	9	1	-7	-12	0	/	/
COC(=O)N/N=C/c1cc([N+](=O)[O-])cc(Br)c1O	5	8	6	11*	18	0	6	4
Cc1ccc(-c2nnc(SCC(=O)NN=Cc3c[nH]c4ccccc34)n2-c2ccccc2)cc1	4	-18	4	6	14	1	/	/
Cc1ccc(NC(=O)CSc2nnc(-c3cccnc3)n2Cc2ccco2)cc1C	-2	-3	-2	-3	-5	0	/	/
SMILES	PLC-gamma1 inh	HGIII-sPLA2 inh	PLCb3 inh	ADAM17 inh	ADAM10 inh	KLK7 zymogen act	ADAM10 ctr	ADAM17 confirm
COC(=O)[C@]12C[C@H](CC(=O)NCc3cccs3)C(=O)N(CCc3ccc(OC)c(OC)c3)C1=C[C@H](C1CCCC1)O[C@@H]2C	0	-15	-3	6	8	0	/	/
COc1ccc(NC(=S)N2CCN(c3ccccc3)CC2)c(OC)c1	0	7	1	-1	1	1	/	/
O=C1CC(c2ccco2)CC(O)=C1C=Nc1cc(Cl)ccc1O (configuration not stated)	-158	10	-212	11*	18	-1	-30	-6
COc1cc(C=c2c3ccccc3n3c2cc(-c2ccccc2)[n+]3C)cc(OC)c1OC	-128	14	-188	-46	-173	-1	/	/
COc1ccc(C)cc1S(=O)(=O)N(C)CC(=O)Nc1ccc2c(c1)OCO2	7	3	5	10*	14	0	5	5
COc1ccc(CN(CC#Cc2ccccc2)Cc2ccccc2)c(OC)c1	0	-6	3	0	-1	1	/	/
